The values below come from PubChem BioAssay (EPA / NIEHS).

For orientation: AC50 means the concentration at which the activity in the assay is half-maximal.

Activity calls are given as the source filed them. How the source made its calls: active means hit-call score of the fitted dose curve at least 0.9, where 1 is the maximum; inactive means score below 0.9.

Read-out in one test: Plasminogen activator inhibitor-1 (PAI1), SERPINE1 (gene 5054)
Description: BSK_MyoF_PAI1: BioMAP Diversity Plus: MyoF Assay for Plasminogen activator inhibitor-1 (PAI1) Biomarker Activity (AID 2284256).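 On outcome: PAI-1 read 24 h after compound addition.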 The note with it: primary human lung fibroblasts. The procedure, abridged: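 Primary human lung fibroblasts treated with chemical for 24 h; PAI-1 levels quantified by ELISA relative to DMSO. Cytotoxicity was assessed in parallel cultures by SRB total-protein staining (0.1% SRB after 10% TCA fixation, 560 nm).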
In the case of `Cc1ccc2nc3sc(=O)sc3nc2c1`, the result was inactive.

As to `c1ccc(-c2cccc(-c3ccccc3)c2)cc1`, the result was inactive.

As to `O=C1C=CC(=O)c2ccccc21`, the half-maximal activity concentration (AC50) was 4.23 µM (active).

With `Oc1ccc(Cc2ccc(O)cc2)cc1`, the outcome was inactive.

On to `Oc1c(Br)cc(Br)cc1Br`, for which the result was inactive.

As for `Cc1ccccc1OP(=O)(Oc1ccccc1)Oc1ccccc1`, the AC50 was 13.5 µM (active).

For the compound `Cc1cccc(OP(=O)(Oc2cccc(C)c2)Oc2cccc(C)c2)c1`, the half-maximal activity concentration (AC50) is 0.016 µM (active).

For `Nc1c(Oc2ccccc2)cc(O)c2c1C(=O)c1ccccc1C2=O`, the result was inactive.

As for `CCOP(=O)(OCC)SCCSCC`, the outcome was inactive.

For `Cc1ccc(OP(=O)(Oc2ccc(C)cc2C)Oc2ccc(C)cc2C)c(C)c1`, the outcome was inactive.

Regarding `Oc1cccc(-c2ccccc2)c1`, the outcome was inactive.

Take `CC(C)N(C(=O)CCl)c1ccccc1`: the AC50 was 3.09 µM (active).

For the compound `Cc1cc(Cl)ccc1N`, the result was inactive.

Consider `CC(C)(C)c1cc([N+](=O)[O-])cc(C(C)(C)C)c1O`, for which the AC50 was 0.016 µM (active).

With `OC(Cc1ccccc1Cl)(Cn1[nH]cnc1=S)C1(Cl)CC1` (configuration not stated), the half-maximal activity concentration (AC50) was 34.5 µM (active).

With `O=S(=O)(C(Cl)(Cl)Cl)C(Cl)(Cl)Cl`, the AC50 is 3.03 µM (active).

`CC(C)=CC1C(C(=O)OCc2cccc(Oc3ccccc3)c2)C1(C)C` (configuration not stated): the result was inactive.

On to `O=[N+]([O-])c1cccc2ccccc12`, for which the result was inactive.

Turning to `C[C@]12CC[C@@H](O)C[C@@H]1CC[C@@H]1[C@@H]2CC[C@]2(C)C(=O)CC[C@@H]12`, the result was inactive.

Consider `Cc1ccccc1OP(=O)(Oc1ccccc1C)Oc1ccccc1C`, for which the AC50 was 11.9 µM (active).

Regarding `COCC(=O)N(c1c(C)cccc1C)[C@H](C)C(=O)OC`, the outcome was inactive.

For `Cc1c([N+](=O)[O-])c(C)c([N+](=O)[O-])c(C(C)(C)C)c1[N+](=O)[O-]`, the result was inactive.

Consider `CCOP(=S)(OCC)SCS(=O)(=O)C(C)(C)C`, for which the result was inactive.

Turning to `CCC(C)(C#N)N=NC(C)(C#N)CC` (configuration not stated), the outcome was inactive.

Read-out in another test: Interleukin-8 (IL8), CXCL8 (gene 3576)
The test is described as follows: BSK_MyoF_IL8: BioMAP Diversity Plus: MyoF Assay for Interleukin-8 (IL8) Biomarker Activity (AID 2284261). As to conditions: primary human lung fibroblasts. A digest of the protocol: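 Human lung fibroblast (MyoF system) cultures dosed for 24 h, then IL-8 measured by ELISA. Response taken relative to DMSO; parallel SRB total-protein staining for cytotoxicity.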
For the compound `Cc1ccc2nc3sc(=O)sc3nc2c1`, the AC50 was 3.31 µM (active).

For the compound `c1ccc(-c2cccc(-c3ccccc3)c2)cc1`, the AC50 is 20 µM (active).

As for `O=C1C=CC(=O)c2ccccc21`, the result was inactive.

`Oc1ccc(Cc2ccc(O)cc2)cc1`: the outcome was inactive.

`Oc1c(Br)cc(Br)cc1Br`: the half-maximal activity concentration (AC50) is 13.9 µM (active).

For the compound `Cc1ccccc1OP(=O)(Oc1ccccc1)Oc1ccccc1`, the AC50 was 0.731 µM (active).

Take `Cc1cccc(OP(=O)(Oc2cccc(C)c2)Oc2cccc(C)c2)c1`: the result was inactive.

Consider `Nc1c(Oc2ccccc2)cc(O)c2c1C(=O)c1ccccc1C2=O`, for which the AC50 was 10 µM (active).

On to `CCOP(=O)(OCC)SCCSCC`, for which the result was inactive.

Take `Cc1ccc(OP(=O)(Oc2ccc(C)cc2C)Oc2ccc(C)cc2C)c(C)c1`: the outcome was inactive.

`Oc1cccc(-c2ccccc2)c1`: the result was inactive.

With `CC(C)N(C(=O)CCl)c1ccccc1`, the AC50 is 20 µM (active).

As for `Cc1cc(Cl)ccc1N`, the outcome was inactive.

Consider `CC(C)(C)c1cc([N+](=O)[O-])cc(C(C)(C)C)c1O`, for which the outcome was inactive.

For the compound `OC(Cc1ccccc1Cl)(Cn1[nH]cnc1=S)C1(Cl)CC1` (configuration not stated), the AC50 is 12.3 µM (active).

Consider `O=S(=O)(C(Cl)(Cl)Cl)C(Cl)(Cl)Cl`, for which the outcome was inactive.

Turning to `CC(C)=CC1C(C(=O)OCc2cccc(Oc3ccccc3)c2)C1(C)C` (configuration not stated), the outcome was inactive.

For the compound `O=[N+]([O-])c1cccc2ccccc12`, the result was inactive.

Take `C[C@]12CC[C@@H](O)C[C@@H]1CC[C@@H]1[C@@H]2CC[C@]2(C)C(=O)CC[C@@H]12`: the outcome was inactive.

For `Cc1ccccc1OP(=O)(Oc1ccccc1C)Oc1ccccc1C`, the AC50 is 5.42 µM (active).

In the case of `COCC(=O)N(c1c(C)cccc1C)[C@H](C)C(=O)OC`, the outcome was inactive.

Turning to `Cc1c([N+](=O)[O-])c(C)c([N+](=O)[O-])c(C(C)(C)C)c1[N+](=O)[O-]`, the result was inactive.

Regarding `CCOP(=S)(OCC)SCS(=O)(=O)C(C)(C)C`, the outcome was inactive.

In the case of `CCC(C)(C#N)N=NC(C)(C#N)CC` (configuration not stated), the outcome was inactive.

Read-out in a further test: Decorin, DCN (gene 1634)
The test is described as follows: BSK_MyoF_Decorin: BioMAP Diversity Plus: MyoF Assay for Decorin Biomarker Activity (AID 2284265). As to conditions: primary human lung fibroblasts. The procedure, abridged: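 Human lung fibroblast cultures were dosed for 24 h, and decorin was then measured by ELISA. Parallel cultures were stained with sulforhodamine B for total protein as a cytotoxicity check. Gain of signal was fitted relative to DMSO.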
As for `Cc1ccc2nc3sc(=O)sc3nc2c1`, the AC50 is 5 µM (active).

Turning to `c1ccc(-c2cccc(-c3ccccc3)c2)cc1`, the result was inactive.

On to `O=C1C=CC(=O)c2ccccc21`, for which the AC50 was 1.33 µM (active).

Regarding `Oc1ccc(Cc2ccc(O)cc2)cc1`, the outcome was inactive.

`Oc1c(Br)cc(Br)cc1Br`: the outcome was inactive.

Take `Cc1ccccc1OP(=O)(Oc1ccccc1)Oc1ccccc1`: the AC50 is 2.3 µM (active).

Turning to `Cc1cccc(OP(=O)(Oc2cccc(C)c2)Oc2cccc(C)c2)c1`, the result was inactive.

Turning to `Nc1c(Oc2ccccc2)cc(O)c2c1C(=O)c1ccccc1C2=O`, the result was inactive.

Turning to `CCOP(=O)(OCC)SCCSCC`, the result was inactive.

Take `Cc1ccc(OP(=O)(Oc2ccc(C)cc2C)Oc2ccc(C)cc2C)c(C)c1`: the outcome was inactive.

Take `Oc1cccc(-c2ccccc2)c1`: the outcome was inactive.

In the case of `CC(C)N(C(=O)CCl)c1ccccc1`, the AC50 was 6 µM (active).

With `Cc1cc(Cl)ccc1N`, the outcome was inactive.

In the case of `CC(C)(C)c1cc([N+](=O)[O-])cc(C(C)(C)C)c1O`, the result was inactive.

On to `OC(Cc1ccccc1Cl)(Cn1[nH]cnc1=S)C1(Cl)CC1` (configuration not stated), for which the result was inactive.

For `O=S(=O)(C(Cl)(Cl)Cl)C(Cl)(Cl)Cl`, the AC50 was 3.37 µM (active).

As to `CC(C)=CC1C(C(=O)OCc2cccc(Oc3ccccc3)c2)C1(C)C` (configuration not stated), the result was inactive.

`O=[N+]([O-])c1cccc2ccccc12`: the outcome was inactive.

Regarding `C[C@]12CC[C@@H](O)C[C@@H]1CC[C@@H]1[C@@H]2CC[C@]2(C)C(=O)CC[C@@H]12`, the result was inactive.

For `Cc1ccccc1OP(=O)(Oc1ccccc1C)Oc1ccccc1C`, the half-maximal activity concentration (AC50) was 20 µM (active).

Take `COCC(=O)N(c1c(C)cccc1C)[C@H](C)C(=O)OC`: the result was inactive.

As to `Cc1c([N+](=O)[O-])c(C)c([N+](=O)[O-])c(C(C)(C)C)c1[N+](=O)[O-]`, the result was inactive.

Turning to `CCOP(=S)(OCC)SCS(=O)(=O)C(C)(C)C`, the result was inactive.

For the compound `CCC(C)(C#N)N=NC(C)(C#N)CC` (configuration not stated), the result was inactive.
